Assay results as given in the supplement of paper PMC4380459.

Test system: tubulin (bovine brain)
Assay: tubulin polymerization end-point dOD, fold change relative to DMSO vehicle; higher = more polymerization (stabilization)
Details: 50 µM; 60 min; 37 °C
Procedure: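 In-vitro tubulin polymerization assay (Cytoskeleton HTS kit) with 4 mg/ml bovine brain tubulin in G-PEM buffer and compound at 50 uM (0.5% DMSO). Turbidity was read at 340 nm every minute for 1 h at 37 C. The end-point change in OD (dOD) was converted to % fold change relative to the DMSO vehicle (0%), and runs were scaled using DMSO and Taxol controls. The paper calls >20% an effect, 20-40% weak and >40% strong; positive values mean stabilization, negative values destabilization. Scale: negative = destabilization.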

SMILES | tubulin polymerization end-point dOD
Cc1ccc(/C=N\NC(=O)c2cccc(Cl)c2)cc1 | 3.13%
COc1ccc(OC)c(NC(=O)CSc2nc3cc4c(cc3cc2C)CCC4)c1 | 20.5%
Cc1cccc(Cc2cnc(NC(=O)c3ccc(Br)cc3)s2)c1 | -17.2%
COc1ccc(Cc2cnc(NC(=O)c3sc4ccccc4c3Cl)s2)cc1 | 169%
O=C(Nc1ncc(Cc2ccccc2)s1)c1cc(Br)c[nH]1 | 2.89%
Cc1cc2c(cc(C(=O)OCC(=O)NCc3ccco3)n2C)s1 | 39.4%
Cc1ccc2cc(CN(CC3CCCO3)C(=S)Nc3ccccc3)c(=O)[nH]c2c1 (stereo not given) | 0.1%
COc1ccc(Cl)cc1NC(=O)CSc1nnc(-c2ccncc2)n1-c1ccccc1 | -50.9%
CCCn1c(SCC(=O)Nc2ccccc2OC)nnc1-c1cccnc1 | -56.1%
COc1cc(Br)c(-c2cc3cc(Cl)ccc3oc2=O)cc1OC | 77.7%
Cc1ccc(/C=N/NC(=O)c2ccc3c(c2)OCO3)cc1 | -38.5%
O=c1[nH]c(CSc2nnc(C3CC3)n2C2CC2)nc2sc(-c3ccccc3)cc12 | 31.8%
CC(=O)N1c2ccc(NC(=O)c3cc4cccc(C)c4nc3C)cc2CC1C (stereo not given) | 0.65%
COc1ccc(NC(=O)N(Cc2cc3ccc(C)c(C)c3[nH]c2=O)CC2CCCO2)cc1 (stereo not given) | 33.3%
COc1ccc(OCc2nnc(SCC(N)=O)n2-c2cc(C)ccc2C)cc1 | -39.4%
O=C(Nc1ccccc1Cl)N(Cc1cccs1)Cc1cc2cc3c(cc2[nH]c1=O)OCCO3 | -17.8%
CC(=O)c1c(C)oc2c1cc(NS(=O)(=O)c1ccc(C)cc1)c1ccccc12 | -58.9%
CCC(C)Cc1c(C)sc2nc(SCc3nnc(C)o3)[nH]c(=O)c12 (stereo not given) | -13.9%
COc1cc2c(cc1OC)C(c1cccs1)N(C(=O)Nc1ccc(Cl)cc1)CC2 (stereo not given) | 70.5%
Cc1ccc(Nc2nc(N)nc(CN3C(=O)NC(C)(c4ccccc4)C3=O)n2)cc1 (stereo not given) | 48.1%

SMILES | tubulin polymerization end-point dOD
Cc1cc2nc(/C=C/c3cccnc3)sc2cc1C | -34.3%
Cn1c(C(=O)Nc2ccc(-c3nccs3)cc2)cc(Br)c1Br | 15.5%
C=CCc1ccccc1OCC(=O)N/N=C\c1ccc(Cl)cc1 | -25.9%
COc1ccc(CCNC(=O)CSc2nc3cc4c(cc3cc2C)OCO4)cc1OC | -49.9%
CS(=O)(=O)c1ccc(C(=O)Nc2ncc(Cc3cccc(Cl)c3Cl)s2)cc1 | -8.57%
O=C1CCCN1c1ccc(S(=O)(=O)Oc2ccc(Cl)cc2)cc1 | -18.4%
O=C(c1cncn1-c1ccccc1)N1CCN(c2cccc(Cl)c2)CC1 | -50%
CCc1ccccc1NC(=O)CSc1nc2cc3c(cc2cc1C#N)OCO3 | 56.6%
CCc1nnc(NC(=O)CSc2cc(C)c3cc(C)cc(C)c3n2)s1 | 19.7%
O=C(Nc1nc2ccccc2[nH]1)c1cccc2ccccc12 | -76.4%
O=C(c1cccnc1N1CCCC1)N1CC=C(c2c[nH]c3ccccc23)CC1 | -49.4%
Cc1cccc2cc(C#N)c(SCC(=O)c3ccc(F)cc3)nc12 | -11.1%
O=C1CCCN1Cc1ccc(-c2ccccc2CNc2ncccn2)cc1 | -32.9%
O=C(Nc1ccc(N2CCc3sccc3C2)nc1)c1ccccc1F | -40.4%
COc1cccc(N2CCN(C(=O)c3cn(-c4ccccc4)nc3-c3cccnc3)CC2)c1 | -111%
COc1ccc(CNc2c(-c3ccccc3O)nc3cnccn23)cc1 | 0.31%
COc1ccccc1Nc1nc(-c2ccc(S(C)(=O)=O)cc2)cs1 | 104%
O=C(Nc1ncc(Cc2ccccc2Cl)s1)c1ccncc1 | -29.4%
CCOc1ccc2nc(SCC(=O)Nc3ccc(OC)cc3OC)c(C)cc2c1 | 14.5%
COc1ccccc1-n1c(SCC(=O)Nc2nc(C)cs2)nnc1-c1cccnc1 | -51%
